Reference: PubChem BioAssay (EPA / NIEHS)
Where “and” joins values, the source holds several entries; their conditions need not be identical. Equal values may be shown once. Results filed as inconclusive are left out. Calls of active or inactive are those of the source. The calls were made as follows, unless noted: active = hit-call score of the fitted dose curve at least 0.9, where 1 is the maximum; inactive = score below 0.9.

Key:
[1] = read-out: Pyruvate Dehydrogenase Kinase 4 (PDK4), PDK4 (gene 5166); assay: LTEA_HepaRG_PDK4: Life Technologies and Expression Analysis (LTEA) Assay for Pyruvate Dehydrogenase Kinase 4 (PDK4) using HepaRG (AID 2283525); conditions: mRNA level, 48 h; actives raise or lower the signal
Method in brief: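 Readout is qRT-PCR of PDK4 transcript, normalized to three housekeeping genes, with bidirectional fitting against 0.5% DMSO vehicle. Differentiated HepaRG cells were treated 48 h in serum-free induction medium, duplicate wells, eight-point half-log series topping at 100 uM.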

[2] = read-out: NAD(P)H dehydrogenase [quinone] 1 (NQO1), NQO1 (gene 1728); assay: LTEA_HepaRG_NQO1: Life Technologies and Expression Analysis (LTEA) Assay for NAD(P)H dehydrogenase [quinone] 1 (NQO1) using HepaRG (AID 2283526); conditions: mRNA level, 48 h; actives raise or lower the signal
Method in brief: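 Transcript induction or suppression is quantified by qRT-PCR in human HepaRG liver cells dosed for 48 hours. Eight half-log concentrations topping at 100 uM are used, with 0.5% DMSO as vehicle and baseline.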

[3] = read-out: Nuclear factor erythroid 2-related factor 2 (Homo sapiens) (UniProt Q16236); assay: LTEA_HepaRG_NFE2L2: Life Technologies and Expression Analysis (LTEA) Assay for Nuclear factor erythroid 2-related factor 2 (NFE2L2) Transcription Factor using HepaRG (AID 2283527); conditions: mRNA level, 48 h; actives raise or lower the signal
Method in brief: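 NFE2L2 transcript level was read by qRT-PCR (housekeeping ACTB/GAPDH/POLR2A normalisation) after 48 h chemical treatment of HepaRG in serum-free induction medium. Duplicate 8-point half-log curves, top 100 uM, 0.5% DMSO vehicle; up- or down-regulation fitted against vehicle.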

[4] = read-out: succinate dehydrogenase complex iron sulfur subunit B (SDHB), SDHB (gene 6390); assay: LTEA_HepaRG_SDHB: Life Technologies and Expression Analysis (LTEA) Assay for succinate dehydrogenase complex iron sulfur subunit B (SDHB) using HepaRG (AID 2283528); conditions: mRNA level, 48 h; actives raise or lower the signal
Method in brief: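 HepaRG, 48 h exposure, 8-pt half-log series from 100 uM in 0.5% DMSO, duplicates. Readout: SDHB mRNA by Fluidigm qRT-PCR vs housekeeping genes; bidirectional fit relative to DMSO.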

[5] = read-out: Signal transducer and activator of transcription 3 (Homo sapiens) (UniProt P40763); assay: LTEA_HepaRG_STAT3: Life Technologies and Expression Analysis (LTEA) Assay for Signal transducer and activator of transcription (STAT3) using HepaRG (AID 2283529); conditions: mRNA level, 48 h; actives raise or lower the signal
Method in brief: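 STAT3 transcript quantified by qRT-PCR against three housekeeping genes (ACTB, GAPDH, POLR2A), fitted both directions relative to DMSO. HepaRG cultures exposed 48 h to eight half-log concentrations, top 100 uM, 0.5% DMSO, serum-free induction medium.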

[6] = read-out: solute carrier (SLCO1B1), SLCO1B1 (gene 10599); assay: LTEA_HepaRG_SLCO1B1: Life Technologies and Expression Analysis (LTEA) Assay for solute carrier (SLCO1B1) using HepaRG (AID 2283530); conditions: mRNA level, 48 h; actives raise or lower the signal
Method in brief: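 SLCO1B1 transcript levels were quantified by TaqMan qRT-PCR using three housekeeping genes for normalization. This followed 48 h chemical exposure (100 uM top, half-log, 8 points, 0.5% DMSO) of HepaRG liver cells, with gain or loss fitted relative to DMSO.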

[7] = read-out: sulfotransferase 2A1 (SULT2A1), SULT2A1 (gene 6822); assay: LTEA_HepaRG_SULT2A1: Life Technologies and Expression Analysis (LTEA) Assay for sulfotransferase 2A1 (SULT2A1) using HepaRG (AID 2283531); conditions: mRNA level, 48 h; actives raise or lower the signal
Method in brief: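 Expression change of SULT2A1, by qRT-PCR with three housekeeping-gene normalization, was scored bidirectionally versus DMSO. Cells: differentiated HepaRG, dosed in duplicate for 48 h across 8 points, highest 100 µM, half-log dilution, 0.5% DMSO.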

[8] = read-out: Transforming Growth Factor (TGFA), TGFA (gene 7039); assay: LTEA_HepaRG_TGFA: Life Technologies and Expression Analysis (LTEA) Assay for Transforming Growth Factor (TGFA) using HepaRG (AID 2283532); conditions: mRNA level, 48 h; actives raise or lower the signal
Method in brief: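 TGFA transcript quantified by qRT-PCR (Fluidigm arrays) against three housekeeping genes, after 48 hours chemical treatment of HepaRG cells. Top concentration 100 uM with half-log dilutions, 8 points, duplicates, 0.5% DMSO.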

[9] = read-out: Transforming Growth Factor (TGFB1), TGFB1 (gene 7040); assay: LTEA_HepaRG_TGFB1: Life Technologies and Expression Analysis (LTEA) Assay for Transforming Growth Factor (TGFB1) Transporter using HepaRG (AID 2283533); conditions: mRNA level, 48 h; actives raise or lower the signal
Method in brief: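 TGFB1 transcript measured by qRT-PCR with normalisation to three housekeeping genes (ACTB, GAPDH, POLR2A); human HepaRG line treated in duplicate for 48 hr with an 8-point series topping at 100 uM, 0.5% DMSO vehicle, bidirectionally fitted.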

[10] = read-out: Tumor necrosis factor receptor 1 (TNFRSF1A), TNFRSF1A (gene 7132); assay: LTEA_HepaRG_TNFRSF1A: Life Technologies and Expression Analysis (LTEA) Assay for Tumor necrosis factor receptor 1 (TNFRSF1A) using HepaRG (AID 2283535); conditions: mRNA level, 48 h; actives raise or lower the signal
Method in brief: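 mRNA measured by qRT-PCR (TaqMan, Fluidigm arrays) against ACTB/GAPDH/POLR2A housekeepers after 48 h chemical exposure of HepaRG cells. Top concentration 100 uM, half-log 8-point series, duplicates; vehicle 0.5% DMSO, both fit directions.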

[11] = read-out: Cellular tumor antigen p53 (Homo sapiens) (UniProt P04637); assay: LTEA_HepaRG_TP53: Life Technologies and Expression Analysis (LTEA) Assay for Tumor Protein P53 (TP53) using HepaRG (AID 2283537); conditions: mRNA level, 48 h; actives raise or lower the signal
Method in brief: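 HepaRG, 48 h exposure, top 100 uM, half-log 8-point, 0.5% DMSO vehicle, duplicates. Read: TP53 mRNA by TaqMan qRT-PCR, normalised to ACTB/GAPDH/POLR2A; bidirectional fit vs DMSO.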

[12] = read-out: UDP glucuronosyltransferase (UGT1A1), UGT1A1 (gene 54658); assay: LTEA_HepaRG_UGT1A1: Life Technologies and Expression Analysis (LTEA) Assay for UDP glucuronosyltransferase (UGT1A1) using HepaRG (AID 2283538); conditions: mRNA level, 48 h; actives raise or lower the signal
Method in brief: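 Cells are plated, cultured 48 h, switched to serum-free induction medium, then dosed 48 h at eight concentrations (max 100 uM, 0.5% DMSO). RNA is isolated and UGT1A1 expression measured by qRT-PCR; changes versus DMSO are fitted in both directions.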

[13] = read-out: UDP glucuronosyltransferase (UGT1A6), UGT1A6 (gene 54578); assay: LTEA_HepaRG_UGT1A6: Life Technologies and Expression Analysis (LTEA) Assay for UDP glucuronosyltransferase (UGT1A6) using HepaRG (AID 2283539); conditions: mRNA level, 48 h; actives raise or lower the signal
Method in brief: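 Expression was quantified by TaqMan qRT-PCR on Fluidigm arrays with ACTB/GAPDH/POLR2A normalization and bidirectional fitting against 0.5% DMSO. HepaRG cells (~100,000/well) were treated in duplicate for 48 h at eight half-log concentrations up to 100 uM in serum-free induction medium.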

[14] = read-out: X-box binding protein 1 (XBP1), XBP1 (gene 7494); assay: LTEA_HepaRG_XBP1: Life Technologies and Expression Analysis (LTEA) Assay for X-box binding protein 1 (XBP1) using HepaRG (AID 2283540); conditions: mRNA level, 48 h; actives raise or lower the signal
Method in brief: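 XBP1 transcript by qRT-PCR (housekeeping-normalized: ACTB, GAPDH, POLR2A) after 48 h chemical treatment of HepaRG cells, 8-point half-log series topping at 100 uM, vehicle 0.5% DMSO. Gain and loss of signal fitted relative to DMSO.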

[15] = LTEA_HepaRG_LDH_cytotoxicity: Cytotoxicity Assessment in the Life Technologies and Expression Analysis (LTEA) Assay (AID 2283563; active = hit-call score of the fitted dose curve at least 0.9, where 1 is the maximum)
Method in brief: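 LDH release into culture medium read after 48 h chemical treatment of HepaRG cells. Duplicate wells, eight-point half-log series topping at 100 uM, 0.5% DMSO vehicle and baseline.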

[16] = ATG_XTT_Cytotoxicity: Cytotoxicity Assessment in the Attagene TRANS-FACTORIAL HepG2 Assay (AID 2283584; active = hit-call score of the fitted dose curve at least 0.9, where 1 is the maximum)
Method in brief: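 Viability endpoint from XTT after 24 h chemical exposure of reporter-transfected human HepG2 liver cells; signal loss fitted relative to DMSO negative control.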

[17] = TOX21_p53_BLA_p2_viability: Viability Assessment in the Tox21 HCT-116 p53 Agonism Beta-lactamase Assay, Phase 2 (AID 2283591; active = hit-call score of the fitted dose curve at least 0.9, where 1 is the maximum;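 also: compound exposure lasted 16 h at 37 °C; actives lower the ATP signal meaning cytotoxicity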)
Method in brief: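 Cytotoxicity readout: CellTiter-Glo ATP luminescence, 30 min at room temperature, after the beta-lactamase read. Cells were HCT116 exposed 16 h at 37C to compounds pin-transferred at 217-fold dilution from DMSO stocks.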

[18] = biological target: Cellular tumor antigen p53 (Homo sapiens) (UniProt P04637); assay: TOX21_p53_BLA_p2_ratio: Tox21 HCT-116 p53 Agonism Beta-lactamase Assay, Ratio, Phase 2 (AID 2283592; active = hit-call score of the fitted dose curve at least 0.9, where 1 is the maximum)
Method in brief: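 Read-out is the blue/green (460/530 nm, 405 nm excitation) ratio after 2 h CCF4-AM loading, fitted as gain versus DMSO. Compounds, pinned at 217-fold dilution from DMSO stocks, stayed 16 h on HCT-116 beta-lactamase reporter cells seeded 5 h earlier.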

[19] = read-out: Thyroid Hormone Responsive (THRSP), THRSP (gene 7069); assay: LTEA_HepaRG_THRSP: Life Technologies and Expression Analysis (LTEA) Assay for Thyroid Hormone Responsive (THRSP) using HepaRG (AID 2283536); conditions: mRNA level, 48 h; actives raise or lower the signal
Method in brief: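 THRSP transcript quantified by Fluidigm qRT-PCR against three housekeeping genes after 48 h chemical exposure of HepaRG cells in serum-free induction medium; eight-point half-log series, top 100 uM, 0.5% DMSO vehicle, duplicate wells.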

[20] = read-out: TIMP1, TIMP1 (gene 7076); assay: LTEA_HepaRG_TIMP1: Life Technologies and Expression Analysis (LTEA) Assay for TIMP1 using HepaRG (AID 2283534); conditions: mRNA level, 48 h; actives raise or lower the signal
Method in brief: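 Bidirectional change in TIMP1 transcript versus 0.5% DMSO, measured by TaqMan qRT-PCR with three housekeeping genes for normalization. HepaRG human liver cells dosed 48 h in duplicate, top concentration 100 uM with half-log dilutions.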

Measured: AC50

Sequence of Signal transducer and activator of transcription 3 (Homo sapiens) (P40763 whole entry, looked up): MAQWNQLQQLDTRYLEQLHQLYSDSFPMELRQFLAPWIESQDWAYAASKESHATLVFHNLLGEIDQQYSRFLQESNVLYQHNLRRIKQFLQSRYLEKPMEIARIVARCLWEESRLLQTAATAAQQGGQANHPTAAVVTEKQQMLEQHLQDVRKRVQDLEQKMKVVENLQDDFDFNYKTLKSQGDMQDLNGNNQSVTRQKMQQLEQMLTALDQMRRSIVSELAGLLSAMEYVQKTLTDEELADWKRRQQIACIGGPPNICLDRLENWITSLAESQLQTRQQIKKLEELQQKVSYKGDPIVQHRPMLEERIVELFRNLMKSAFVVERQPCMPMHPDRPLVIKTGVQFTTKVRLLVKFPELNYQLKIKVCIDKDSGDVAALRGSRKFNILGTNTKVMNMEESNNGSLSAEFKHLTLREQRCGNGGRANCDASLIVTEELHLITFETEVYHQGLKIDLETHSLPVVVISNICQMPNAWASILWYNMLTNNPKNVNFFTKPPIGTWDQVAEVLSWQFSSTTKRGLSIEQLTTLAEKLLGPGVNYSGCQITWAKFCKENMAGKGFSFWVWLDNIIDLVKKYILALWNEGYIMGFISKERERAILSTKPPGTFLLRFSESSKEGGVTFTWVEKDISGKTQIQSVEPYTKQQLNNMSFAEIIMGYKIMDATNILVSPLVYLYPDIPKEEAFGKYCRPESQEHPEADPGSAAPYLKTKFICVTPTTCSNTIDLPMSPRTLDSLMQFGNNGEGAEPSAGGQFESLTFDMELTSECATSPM
Sequence of Cellular tumor antigen p53 (Homo sapiens) (P04637 whole entry, looked up): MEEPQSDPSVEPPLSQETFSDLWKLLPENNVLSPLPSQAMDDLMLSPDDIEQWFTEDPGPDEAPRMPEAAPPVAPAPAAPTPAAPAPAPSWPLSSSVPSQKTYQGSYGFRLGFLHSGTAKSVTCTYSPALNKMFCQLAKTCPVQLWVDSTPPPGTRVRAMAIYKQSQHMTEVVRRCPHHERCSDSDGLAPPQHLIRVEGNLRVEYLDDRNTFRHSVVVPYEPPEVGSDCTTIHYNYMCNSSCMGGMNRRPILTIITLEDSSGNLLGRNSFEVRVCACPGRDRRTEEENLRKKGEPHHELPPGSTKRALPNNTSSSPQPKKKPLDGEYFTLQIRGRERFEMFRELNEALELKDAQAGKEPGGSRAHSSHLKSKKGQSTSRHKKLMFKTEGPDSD
Sequence of Nuclear factor erythroid 2-related factor 2 (Homo sapiens) (Q16236 whole entry, looked up): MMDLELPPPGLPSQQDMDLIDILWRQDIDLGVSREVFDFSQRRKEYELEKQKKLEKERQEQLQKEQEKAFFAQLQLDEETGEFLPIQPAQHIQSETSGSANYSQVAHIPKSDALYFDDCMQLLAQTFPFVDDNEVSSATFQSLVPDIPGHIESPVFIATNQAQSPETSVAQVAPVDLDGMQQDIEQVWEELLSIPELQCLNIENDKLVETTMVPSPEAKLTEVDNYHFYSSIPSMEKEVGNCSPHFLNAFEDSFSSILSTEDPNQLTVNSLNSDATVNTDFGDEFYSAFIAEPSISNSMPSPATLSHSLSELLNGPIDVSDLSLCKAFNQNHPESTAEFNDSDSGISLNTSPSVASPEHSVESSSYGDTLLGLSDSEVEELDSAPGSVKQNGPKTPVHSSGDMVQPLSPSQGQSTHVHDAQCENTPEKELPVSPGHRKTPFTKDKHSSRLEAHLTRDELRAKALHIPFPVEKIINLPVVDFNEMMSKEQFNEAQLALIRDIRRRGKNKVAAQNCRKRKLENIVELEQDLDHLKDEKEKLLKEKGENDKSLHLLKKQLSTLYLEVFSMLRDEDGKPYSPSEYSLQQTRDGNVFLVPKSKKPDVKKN

CCOCCO
inactive: [1] | [2] | [3] | [4] | [5] | [6] | [7] | [8] | [9] | [10] | [11] | [12] | [13] | [14] | [15] | [16] | [17] | [18]

COCCOCCOCCOC
inactive: [1] | [2] | [3] | [4] | [5] | [6] | [7] | [8] | [9] | [10] | [19] | [11] | [12] | [13] | [14] | [15] | [16] | [18]

CCCCCCCCO
inactive: [1] | [2] | [3] | [4] | [5] | [6] | [7] | [8] | [9] | [20] | [10] | [19] | [11] | [12] | [13] | [14] | [15] | [17] | [18]

O=C(O)CC(O)C(=O)O (centres undefined)
inactive: [1] | [2] | [3] | [4] | [5] | [6] | [8] | [9] | [10] | [19] | [11] | [12] | [13] | [14] | [15] | [16] | [17] | [18]

O=C(OC[C@H]1O[C@@H](OC(=O)c2cc(O)c(O)c(OC(=O)c3cc(O)c(O)c(O)c3)c2)[C@H](OC(=O)c2cc(O)c(O)c(OC(=O)c3cc(O)c(O)c(O)c3)c2)[C@@H](OC(=O)c2cc(O)c(O)c(OC(=O)c3cc(O)c(O)c(O)c3)c2)[C@@H]1OC(=O)c1cc(O)c(O)c(OC(=O)c2cc(O)c(O)c(O)c2)c1)c1cc(O)c(O)c(OC(=O)c2cc(O)c(O)c(O)c2)c1
active: [1] 24.5 µM | [2] 5.1 µM | [3] 15.2 µM | [6] 9.07 µM | [8] 6.41 µM | [9] 2.96 µM | [19] 6.1 µM | [11] 4.95 µM | [12] 4.66 µM | [13] 5.4 µM | [17] 17.2 µM and 5.28 µM | [18] 12.9 µM and 6.14 µM
inactive: [4] | [5] | [10] | [14] | [15] | [16]

CCn1nc(Cc2ccccc2)cc1C1CCN(C[C@H]2C[C@H](N(C)[C@@H](C(=O)O)C(C)C)C[C@@H]2c2cccc(F)c2)CC1
inactive: [1] | [2] | [3] | [4] | [5] | [6] | [8] | [10] | [11] | [12] | [13] | [14] | [15] | [17]
active: [9] 73.3 µM

CCCCCCCCCCCCc1ccccc1
inactive: [1] | [2] | [3] | [4] | [5] | [6] | [8] | [9] | [20] | [10] | [11] | [12] | [13] | [14] | [15] | [16] | [17] | [18]
